Results reported in PubChem BioAssay AID1159580 (chemical genetic matrix, 2015).
Hit rate of the full screen: of about 5,500 compounds, about 2,000 (36%) were called active. Roughly 18% stayed inconclusive and do not appear here. No stated cut-off is given here; in the data, active means normalized growth mostly below about 0.91 (no sharp cut-off); inconclusive means no clear call, values can overlap the other calls; inactive means mostly above about 0.92. This is one part of the list.

Assay: chemical genetic growth profiling, strain panel (AID 1159580);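 further: tested at 20 µM; growth read once vehicle control cultures reached saturation at 30 °C; 1 = growth at the plate median or of vehicle wells; lower values mean less growth of the strain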
Settings: growth OD
[1] = S. cerevisiae deletion strains, locus YHR030C, strain SLT2, hits give low values
[2] = S. cerevisiae deletion strains, locus YHR079C, strain IRE1, hits give low values
[3] = S. cerevisiae deletion strains, locus YJL095W, strain BCK1, hits give low values
[4] = S. cerevisiae deletion strains, locus YJR066W, strain TOR1, hits give low values
[5] = S. cerevisiae deletion strains, locus YLR113W, strain HOG1, hits give low values
[6] = S. cerevisiae deletion strains, locus YNL183C, strain NPR1, hits give low values
[7] = S. cerevisiae deletion strains, locus YOR231W, strain MKK1, hits give low values
[8] = S. cerevisiae deletion strains, locus YPL256C, strain CLN2, hits give low values
[9] = S. cerevisiae deletion strains, locus YDR150W, strain NUM1, hits give low values
[10] = S. cerevisiae deletion strains, locus YGR229C, strain SMI1, hits give low values
[11] = S. cerevisiae deletion strains, locus YPL055C, strain LGE1, hits give low values
[12] = S. cerevisiae deletion strains, locus YPL241C, strain CIN2, hits give low values
[13] = S. cerevisiae deletion strains, locus YDL101C, strain DUN1, hits give low values

Measured: normalized growth

COC(=O)C(c1ccccc1)C1CCCCN1 (stereo unspecified)
inactive: [1] 0.978 | [2] 0.975 | [3] 0.974 | [4] 0.934 | [5] 0.95 | [6] 0.891 | [7] 0.971 | [8] 0.972

O=C(NCCNCC(O)COc1ccc(O)cc1)N1CCOCC1 (stereo unspecified)
inactive: S. cerevisiae deletion strains, locus YAL040C, strain CLN3, hits give low values 0.976 | S. cerevisiae deletion strains, locus YCL061C, strain MRC1 (second series), hits give low values 1 | [9] 0.993 | S. cerevisiae deletion strains, locus YDR363W, strain ESC2, hits give low values 1.01 | S. cerevisiae deletion strains, locus YER002W, strain NOP16, hits give low values 1.02 | [10] 1.02 | S. cerevisiae deletion strains, locus YMR307W, strain GAS1, hits give low values 0.997 | S. cerevisiae deletion strains, locus YNL128W, strain TEP1, hits give low values 0.998 | S. cerevisiae deletion strains, locus YNL175C, strain NOP13, hits give low values 0.998 | S. cerevisiae deletion strains, locus YNL197C, strain WHI3, hits give low values 0.993 | S. cerevisiae deletion strains, locus YNL224C, strain SQS1, hits give low values 0.997 | S. cerevisiae deletion strains, locus YOR083W, strain WHI5 (second series), hits give low values 1.01 | [11] 1.02 | [12] 1

Cc1ccc(OS(=O)(=O)c2ccc(Cl)cc2)c([N+](=O)[O-])n1
inactive: S. cerevisiae deletion strains, locus YAL013W, strain DEP1, hits give low values 0.965 | S. cerevisiae deletion strains, locus YBR229C, strain ROT2, hits give low values 0.987 | [13] 0.932 | S. cerevisiae deletion strains, locus YDL134C, strain PPH21, hits give low values 0.968 | [9] 0.833 | S. cerevisiae deletion strains, locus YEL061C, strain CIN8, hits give low values 0.964 | S. cerevisiae deletion strains, locus YGR078C, strain PAC10, hits give low values 0.931 | [10] 0.978 | [1] 0.775 | S. cerevisiae deletion strains, locus YHR087W, strain rtc3, hits give low values 0.975 | S. cerevisiae deletion strains, locus YJR043C, strain POL32, hits give low values 0.945 | S. cerevisiae deletion strains, locus YJR075W, strain HOC1, hits give low values 0.917 | S. cerevisiae deletion strains, locus YKL190W, strain CNB1, hits give low values 0.968 | S. cerevisiae deletion strains, locus YLR039C, strain RIC1, hits give low values 0.895 | S. cerevisiae deletion strains, locus YLR058C, strain SHM2 (second series), hits give low values 0.988 | S. cerevisiae deletion strains, locus YLR085C, strain ARP6, hits give low values 0.875 | S. cerevisiae deletion strains, locus YLR262C, strain YPT6, hits give low values 0.908 | S. cerevisiae deletion strains, locus YML094W, strain GIM5, hits give low values 0.953 | S. cerevisiae deletion strains, locus YMR219W, strain ESC1, hits give low values 0.973 | S. cerevisiae deletion strains, locus YMR263W, strain SAP30, hits give low values 0.95 | S. cerevisiae deletion strains, locus YNL153C, strain GIM3, hits give low values 0.936 | S. cerevisiae deletion strains, locus YNL298W, strain CLA4 (second series), hits give low values 0.915 | S. cerevisiae deletion strains, locus YNL322C, strain KRE1, hits give low values 0.976 | S. cerevisiae deletion strains, locus YNR030W, strain Alg12, hits give low values 0.943 | [11] 0.962 | [12] 0.943 | S. cerevisiae deletion strains, locus YPR135W, strain CTF4, hits give low values 0.877 | S. cerevisiae strains, strain wild type, hits give low values 0.949

Cc1ccc(OS(=O)(=O)c2c(Cl)sc(Cl)c2Br)c([N+](=O)[O-])n1
active: [5] 0.818
inactive: S. cerevisiae deletion strains, locus YAR019C, strain CDC15, hits give low values 0.964 | S. cerevisiae deletion strains, locus YBL105C, strain PKC1, hits give low values 0.964 | S. cerevisiae deletion strains, locus YBR135W, strain CKS1, hits give low values 0.968 | S. cerevisiae deletion strains, locus YBR136W, strain MEC1, hits give low values 0.967 | S. cerevisiae deletion strains, locus YBR160W, strain CDC28, hits give low values 0.963 | S. cerevisiae deletion strains, locus YDL017W, strain CDC7, hits give low values 0.957 | S. cerevisiae deletion strains, locus YDL028C, strain MPS1, hits give low values 0.972 | [13] 0.956 | S. cerevisiae deletion strains, locus YDL108W, strain KIN28, hits give low values 0.965 | S. cerevisiae deletion strains, locus YDL132W, strain cdc53, hits give low values 0.961 | S. cerevisiae deletion strains, locus YDL214C, strain PRR2, hits give low values 0.962 | S. cerevisiae deletion strains, locus YDR052C, strain DBF4, hits give low values 0.968 | S. cerevisiae deletion strains, locus YDR054C, strain cdc34, hits give low values 0.956 | S. cerevisiae deletion strains, locus YDR226W, strain ADK1, hits give low values 0.953 | S. cerevisiae deletion strains, locus YDR477W, strain SNF1, hits give low values 0.97 | S. cerevisiae deletion strains, locus YER123W, strain YCK3, hits give low values 0.952 | S. cerevisiae deletion strains, locus YER133W, strain GLC7, hits give low values 0.975 | S. cerevisiae deletion strains, locus YFL009W, strain cdc4, hits give low values 0.961 | S. cerevisiae deletion strains, locus YFL029C, strain CAK1, hits give low values 0.96 | S. cerevisiae deletion strains, locus YFR003C, strain YPI1, hits give low values 0.961 | S. cerevisiae deletion strains, locus YFR019W, strain FAB1, hits give low values 0.98 | S. cerevisiae deletion strains, locus YFR028C, strain CDC14, hits give low values 0.965 | S. cerevisiae deletion strains, locus YGR040W, strain KSS1, hits give low values 0.972 | S. cerevisiae deletion strains, locus YGR052W, strain FMP48, hits give low values 1 | S. cerevisiae deletion strains, locus YGR092W, strain DBF2, hits give low values 0.951 | [1] 0.961 | [2] 0.929 | S. cerevisiae deletion strains, locus YHR082C, strain KSP1, hits give low values 1.07 | S. cerevisiae deletion strains, locus YHR205W, strain SCH9, hits give low values 0.953 | S. cerevisiae deletion strains, locus YIL147C, strain SLN1, hits give low values 0.966 | [3] 0.968 | S. cerevisiae deletion strains, locus YJL128C, strain PBS2, hits give low values 0.909 | S. cerevisiae deletion strains, locus YJL157C, strain FAR1, hits give low values 0.96 | S. cerevisiae deletion strains, locus YJR016C, strain ILV3, hits give low values 0.965 | S. cerevisiae deletion strains, locus YJR066W, strain TOR1 (second series), hits give low values 0.956 | [4] 1.02 | S. cerevisiae deletion strains, locus YKL048C, strain ELM1, hits give low values 0.965 | S. cerevisiae deletion strains, locus YKL067W, strain YNK1, hits give low values 0.959 | S. cerevisiae deletion strains, locus YKL101W, strain HSL1, hits give low values 0.979 | S. cerevisiae deletion strains, locus YKL193C, strain SDS22, hits give low values 0.963 | S. cerevisiae deletion strains, locus YKL203C, strain TOR2, hits give low values 0.991 | S. cerevisiae deletion strains, locus YLR133W, strain CKI1, hits give low values 0.968 | S. cerevisiae deletion strains, locus YLR403W, strain SFP1, hits give low values 0.967 | S. cerevisiae deletion strains, locus YML070W, strain DAK1, hits give low values 0.959 | S. cerevisiae deletion strains, locus YMR001C, strain CDC5, hits give low values 0.957 | S. cerevisiae deletion strains, locus YMR205C, strain PFK2 (second series), hits give low values 0.971 | S. cerevisiae deletion strains, locus YMR277W, strain FCP1, hits give low values 0.961 | S. cerevisiae deletion strains, locus YNL006W, strain LST8, hits give low values 0.962 | S. cerevisiae deletion strains, locus YNL020C, strain ARK1, hits give low values 0.971 | S. cerevisiae deletion strains, locus YNL161W, strain CBK1, hits give low values 0.968 | [6] 1.01 | S. cerevisiae deletion strains, locus YNL207W, strain RIO2, hits give low values 0.955 | S. cerevisiae deletion strains, locus YNL222W, strain SSU72, hits give low values 0.971 | S. cerevisiae deletion strains, locus YNL307C, strain MCK1 (second series), hits give low values 0.965 | S. cerevisiae deletion strains, locus YOL078W, strain AVO1, hits give low values 0.967 | S. cerevisiae deletion strains, locus YOL136C, strain PFK27, hits give low values 0.957 | S. cerevisiae deletion strains, locus YOR061W, strain CKA2, hits give low values 0.962 | S. cerevisiae deletion strains, locus YOR119C, strain RIO1, hits give low values 1.04 | [7] 0.942 | S. cerevisiae deletion strains, locus YOR329C, strain SCD5, hits give low values 0.959 | S. cerevisiae deletion strains, locus YPL031C, strain PHO85, hits give low values 0.959 | S. cerevisiae deletion strains, locus YPL153C, strain RAD53, hits give low values 0.963 | S. cerevisiae deletion strains, locus YPL204W, strain HRR25, hits give low values 0.978 | S. cerevisiae deletion strains, locus YPL209C, strain IPL1, hits give low values 0.963 | [8] 0.92 | S. cerevisiae deletion strains, locus YPR025C, strain CCL1, hits give low values 0.964 | S. cerevisiae deletion strains, locus YPR106W, strain ISR1, hits give low values 0.961 | S. cerevisiae deletion strains, locus YPR111W, strain DBF20, hits give low values 0.948 | S. cerevisiae deletion strains, strain NNK1, hits give low values 0.956 | S. cerevisiae deletion strains, strain TSCII, hits give low values 0.957
